PubChem BioAssay (NCI)
Compounds without any hit were thinned out: in the full panel of roughly 83,000, 20% have a hit.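 Cells were grown in 96-well plates and exposed to the test compound at a single concentration for 48 hours; results are reported as percent growth, with values below 10 considered active.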 Values without a mark were called inactive. Calls of active or inactive are those of the source.

Test system: SK-MEL-28 melanoma
Assay: NCI-60 one-dose screen, 48 h (100 = growth as untreated, 0 = no growth, -100 = all killed)
Conditions: 10 µM unless noted
Procedure: Growth inhibition of the SK-MEL-28 human tumor cell line is measured as a screen for anti-cancer activity. Cells are grown in 96 well plates and exposed to the test compound for 48 hours. Compounds are tested at a single concentration, which is 10^-5 M for most compounds. The reported endpoint is percent growth (GI% or GIPRCNT), where numbers from 0 - 100% represent growth inhibition, and numbers from -100% - 0 represent cell death. For example, a value of 40 represents 60% growth inhibition. A value of 0 means no net growth occurred over the course of the experiment. A value of -40 indicates 40% of cells at the beginning of the experiment died by the end of the experiment. A value of -100 means all cells are dead at the end of the experiment.
NCI-60 Human Tumor Cell Lines Screen was performed using the standard one-dose NCI protocol, which is described in more detail at https://dtp.cancer.gov/discovery_development/nci-60/default.htm.
Compounds with GIPRCNT values below 10 were considered active. Activity score was based on GIPRCNT using the following formula: […]
Score is 0 for GIPRCNT values of 100 or above, 50 for GIPRCNT values of 0, and 100 for GIPRCNT values of -100.

Structure (SMILES)	growth
O=C(/C(=C/c1ccc([N+](=O)[O-])cc1)SCc1ccc(F)cc1)c1ccc(F)cc1	103%
CCOC(=O)c1cc(C(=O)c2ccc(OC)cc2)n2ccc(/C=C/c3cc[n+](CC(=O)c4ccc(OC)cc4)cc3)cc12	103%
C=C(CBr)[C@@H]1CC[C@]2(COC(C)=O)CC[C@]3(C)[C@H](CC[C@@H]4[C@@]5(C)CCCNC(C)(C)[C@@H]5CC[C@]43C)[C@@H]12	60.7%
COc1ccc(C(=O)/C=C/c2cc3ccccc3n3nnnc23)cc1	110%
COc1ccc(/C=C2\Oc3cc(OCCCCCN4CCCCC4)ccc3C2=O)cc1OC	99.4%
COc1ccc(/C=C/C(=O)Nc2cc(/C=C\c3cc(OC)c(OC)c(OC)c3)cc(OC)c2OC)cc1OC	40.1%
Cc1cccc(NC(=O)Nc2ccc(-n3cnc4cc(-c5ccc(O)cc5)ccc43)cc2)c1	44%
COc1cc(NC(C)CCCNC(=O)CCC(=O)NCCCNCCCCCCCCCCNCCCNC(=O)CCC(=O)NCCCC(C)Nc2cc(OC)cc3cccnc23)c2ncccc2c1 (stereo not given)	86.8% [8 µM]
Cc1cc2cc3ccc(N(C)C)cc3nc2cc1N	-68.5% (active)
c1ccc2c(-c3c[nH]c4ccccc34)c3c(cc2c1)[nH]c1ccccc13	75.3%
COc1cc2nc(-c3ccc(Cl)cc3)cc(OCCCN3CCC(O)CC3)c2cc1OC	70%
O=C1c2cccc3c(-c4ccc5c(c4)ncn5C4CCCCC4)ccc(c23)C(=O)N1c1nc2ccccc2s1	96.6%
CN(C)CC(O)c1ccc(/C=C/c2ccc(Cl)cc2)cc1 (stereo not given)	-88.2% (active)
N#Cc1c(NC(=O)NCc2ccccc2)sc2c1CCCCC2	67.4%
O=S(=O)(NCCNc1nccc(-c2c(-c3cccc(F)c3)nc3sccn23)n1)c1ccc(Cl)cc1	74.7%
O=C(NCCNc1nccc(-c2c(-c3cccc(F)c3)nc3sccn23)n1)c1ccc(Cl)cc1	64.9%
O=C(CSc1nc2ccccc2[nH]1)NCc1ccccc1	102%
COc1cc(CC(=O)n2ncc3ccc(N)cc32)cc(OC)c1OC	99.9%
O=C(CSc1nc2sc3c(c2c(=O)n1-c1ccc(Cl)cc1)CCCC3)Nc1nc(-c2cccc(Br)c2)cs1	84.4%
COc1cc(-c2csc(NC(=O)c3cc(F)cc(C(F)(F)F)c3)n2)cc(OC)c1OC	50.3%

Structure (SMILES)	growth
O=C(Nc1cccc(C2=NCCN2)c1)c1ccc(-c2ccc(C(=O)Nc3cccc(C4=NCCN4)c3)cc2)cc1	46.3%
COc1cc2cc(Oc3cccc(NC(=O)Nc4cc(C(F)(F)F)cc(C(F)(F)F)c4)c3)c(C)nc2cc1OC	7.66% (active)
C=C(C)[C@@H]1CC[C@]2(C(=O)N3CCN(C)CC3)CC[C@]3(C)[C@H](CC[C@@H]4[C@@]5(C)CC[C@H](OCCC#N)C(C)(C)[C@@H]5CC[C@]43C)[C@@H]12	112%
O=C(/C=C(/C=C/c1coc2ccccc12)OB(F)F)/C=C/c1coc2ccccc12	101%
CC1=C(C(=O)/C=C/c2ccc(N(C)C)cc2)C(c2ccccc2)NC(=S)N1 (stereo not given)	110%
O=C1CC(=O)OC(c2ccc([N+](=O)[O-])cc2)O1	-17.3% (active)
O=C(Nc1ccc(-c2ccc3c(c2)NC(=O)/C3=C\c2ccc[nH]2)cc1)NC1CC1	111%
CCOC(=O)[C@@H](C)C[C@H](Cc1ccccc1)NC(=O)c1csc([C@@H](C[C@H](C(C)C)N(C)C(=O)[C@@H](NC(=O)[C@H]2C[C@H](O[Si](C)(C)C(C)(C)C)CCN2C)C(C)C)OC(C)=O)n1	24.2% [9.25 µM]
CN1C(=O)NC(c2ccc3c(c2)OCO3)C=C1c1ccccc1 (stereo not given)	106%
Cc1c2cc[nH]c(=O)c2c(C)c2c1[nH]c1cc(OCCN3CCN(C)CC3)ccc12	5.74% (active)
COc1cc(NCCCCCNC(C)(C)C)c2ncccc2c1	107%
CCNc1nc2ccc(Nc3ccnc4cc(Cl)ccc34)cc2[nH]1	99.5%
Cc1cccc(-c2cn3ccnc3c(-c3ccc4ncn(Cc5ccccc5)c4c3)n2)c1	101%
N#CC(C#N)=Cc1cc2ccccc2nc1Oc1ccc(C(F)(F)F)cc1	104%
c1ccc(Cn2cnc3ccc(-c4nc(-c5ccc6c(c5)ncn6C5CCCCC5)cn5ccnc45)cc32)cc1	0.441% (active)
Cn1cc(CC2CC(=O)N(c3ccccc3)C2=O)sc1=NC(=O)c1ccccc1 (stereo not given)	98.1%
Cn1cc(-c2nc(-c3c[nH]c4c(Cl)nccc34)cs2)c2cc(Br)ccc21	88.9%
CC(c1ccccc1)C(C(=O)c1ccccc1)c1ccccc1 (stereo not given)	94%
O=S(=O)(NCCCNc1nccc(-c2c(-c3cccc(O)c3)nc3occn23)n1)c1ccc(Cl)cc1	30.3%
CC(=O)O[C@H]1Cc2c([nH]c3ccccc23)[C@@H](c2ccc(Cl)cc2)N1C(=O)CCNC(C)(C)C	8.92% (active)
